The panel holds about 83,000 compounds, 20% with a hit somewhere; the sample as a whole holds those more often.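 Negative percent growth values reflect cell death: -40 means 40% of the cells present at the start died, and -100 means all died.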 Unmarked numbers belong to inactive results. Active and inactive are the calls of the source. Rule for the calls: active = growth percent below 10; inactive = the rest.
Experiments:
Assay in all cases: NCI-60 one-dose screen, 48 h (100 = growth as untreated, 0 = no growth, -100 = all killed)
Details in all cases: 10 µM unless noted
T-47D breast = test system: T-47D breast
BT-549 breast = test system: BT-549 breast
MDA-MB-435 melanoma = test system: MDA-MB-435 melanoma
SW-620 colon = test system: SW-620 colon
MCF7 breast = test system: MCF7 breast
HCT-116 colon = test system: HCT-116 colon
HCC-2998 colon = test system: HCC-2998 colon
KM12 colon = test system: KM12 colon

Compound | growth (T-47D breast) | growth (BT-549 breast) | growth (MDA-MB-435 melanoma) | growth (SW-620 colon) | growth (MCF7 breast) | growth (HCT-116 colon) | growth (HCC-2998 colon) | growth (KM12 colon)
O=C1C=Cc2ccccc2/C1=C/c1nc(-c2ccccc2)oc1O | 65.5% | 102% | 97.5% | 97.4% | 39.6% | 81.5% | 129% | 92.1%
CCCCCCCCCCCC1=NCCCN1CCCC | 97.4% | 94.6% | 110% | 97.5% | 91.1% | 83.6% | 75.7% | 103%
COc1ccc2c(c1OC)OCC(CN(C)C)C2=O (centres undefined) | 69.5% | 82.4% | 96.1% | -78.3% (active) | 75% | 77.6% | 105% | 96.8%
CCC[CH2][Sn]1([CH2]CCC)[O]C2C(CO)OC(n3ccc(N)nc3=O)C2[O]1 (centres undefined) | -68.8% (active) | -85.2% (active) | -75.5% (active) | -77.1% (active) | -92.2% (active) | -73.6% (active) | -19.2% (active) | 7.12% (active)
Cc1cc(N/N=C/c2ccccn2)nc2ccccc12 | 24.1% | 15.1% | 29.6% | 18.5% | 14% | 17.6% | 24.7% | 24.5%
CN=C(N)N/N=C(\c1ccccc1)c1ccc(Br)cc1 | 39.3% | 21.5% | -60.8% (active) | 29.4% | 4.81% (active) | 8.58% (active) | -61.1% (active) | 9.22% (active)
OC(CSc1ccccc1)CN1CCN(c2ccc(Cl)cc2)CC1 (centres undefined) | 95.9% | 102% | 105% | 105% | 98% | 90.2% | 95.3% | 110%
COc1cc2c(c(OC)c1OC)-c1ccc(NCc3ccccc3)c(=O)cc1[C@@H](NC(C)=O)CC2 | 59.4% | 0.422% (active) | -54.8% (active) | 16.6% | 7.93% (active) | 9.33% (active) | 10.6% | 12.7%
Clc1ccc(-n2ncc3c(NCCCN4CCOCC4)ncnc32)cc1 | 85.3% | 101% | 98.9% | 104% | 89.9% | 94.9% | 105% | 103%
CC(=O)C1Cc2ccccc2C1=O (centres undefined) | 101% | 91.3% | 103% | 101% | 95.4% | 103% | 108% | 102%
CN(C)c1ccc(C(=C2C=CC(=[N+](C)C)C=C2)c2ccc(N(C)C)cc2)cc1 | -19.2% (active) | -66% (active) | -82.6% (active) | -67.2% (active) | -71.6% (active) | -83.3% (active) | -91.6% (active) | -95.6% (active)
Cc1cc(C(=O)c2ccc(Cl)cc2)ccc1O | 97% | 94.7% | 95.6% | 98% | 108% | 84.8% | 102% | 103%
COc1cc(/C=C/C(=O)CC(=O)/C=C/c2ccc(O)c(OC)c2)ccc1O | 50.7% | 13.9% | 1.75% (active) | 23.1% | 17% | 0.952% (active) | -74.8% (active) | 0.643% (active)
COc1ccc2c(c1)c(CC(=O)O)c(C)n2C(=O)c1ccc(Cl)cc1 | 107% | 66.9% | 96.8% | 98.8% | 83.7% | 95.2% | 108% | 99.2%
COc1cc(/C=C/c2ccnc3ccccc23)cc(OC)c1OC | 41.1% | 11.7% | -8.94% (active) | 17.4% | 16.1% | 20% | 34.6% | 12.4%
COc1cc(OC)c(/C=C/c2c3ccccc3cc[n+]2C)c(OC)c1 | 13% | 17.8% | 2.01% (active) | 28.2% | 12.9% | 18.5% | 21.8% | 6.03% (active)

Compound | growth (T-47D breast) | growth (BT-549 breast) | growth (MDA-MB-435 melanoma) | growth (SW-620 colon) | growth (MCF7 breast) | growth (HCT-116 colon) | growth (HCC-2998 colon) | growth (KM12 colon)
CCN(CC)CC(O)CNc1ccc(NCC2CO2)c2c1C(=O)c1ccccc1C2=O (centres undefined) | -3.27% (active) | -56.9% (active) | -62.4% (active) | -28.7% (active) | -13% (active) | -11.2% (active) | -83.5% (active) | -69.1% (active)
CC1=CC(=NC(=O)CBr)C=C/C1=N\S(=O)(=O)c1ccccc1 | 12.3% | 65.6% | 43.4% | 17% | 16.3% | 22.8% | 110% | 106%
CCCCCC/C=C1\CCC(CN2CCCC2)C1=O (centres undefined) | 77.7% | 104% | 109% | 97.9% | 7.97% (active) | 84.5% | 107% | 75.4%
CCCCCCCCCCCCCCCCSC(=NCC)NCC | 8.09% (active) | 64.4% | -89.7% (active) | -71.7% (active) | -66.3% (active) | -94.3% (active) | -64.9% (active) | -30.7% (active)
O=C(c1ccccc1)C(Br)C(Br)c1ccccc1 (centres undefined) | 31% | 101% | 74.6% | -76.9% (active) | 31.3% | -95.7% (active) | 93.3% | 55.1%
O=C1/C(=C/c2ccccc2)CCC/C1=C\c1ccccc1 | 82% | 80.5% | 13.2% | 22% | 30.7% | -79% (active) | 81.4% | 10.1%
O=C1C=CC(=O)N1c1ccc(O)cc1 | 83.3% | 103% | 107% | 95.6% | 102% | 106% | 105% | 109%
O=C1CSC(=S)N1Cc1cccnc1 | 18.5% | 51.7% | 37% | 17% | 10.5% | 42.3% | 126% | 7.96% (active)
CCOC(=O)C1=NN(c2ccccc2)C(=O)/C1=C\N1C(=O)/C(=C/c2cccc(O)c2)SC1=S | 93% | 97% | 109% | 97.6% | 91.8% | 88.8% | 99.8% | 100%
OC(c1cc(C23CC4CC(CC(C4)C2)C3)nc2c(Cl)cc(Cl)cc12)C1CCCCN1 (centres undefined) | -74.3% (active) | 37.7% | -66.1% (active) | -68.1% (active) | -80.7% (active) | -84% (active) | -71.7% (active) | -91.4% (active)
CCCCCCCCc1cc(Cl)c(O)c(Cl)c1 | 101% | 116% | 102% | 117% | 118% | 103% | 112% | 101%
Cn1c(-c2ccccc2)c(/C=C/C2=[N+](C)c3ccccc3C2(C)C)c2ccccc21 | -3.22% (active) | 22.1% | 2.09% (active) | 14.3% | 4.58% (active) | 9.76% (active) | 27% | -22.8% (active)
c1ccc2sc(SSN3CC4CCC(CC4)C3)nc2c1 | 96.5% | 126% | 108% | 110% | 107% | 103% | 123% | 145%
COC1CC(C)C(OC)c2cc(O)cc(c2O)NC(=O)/C(C)=C/C=C\C(C)C(OC(N)=O)/C(C)=C\C(C)C1OC (centres undefined) | 1.33% (active) | -44.8% (active) | 12.7% | 2.74% (active) | 20.8% | -92.8% (active) | -11.6% (active) | -46.4% (active)
O=[N+]([O-])c1cc(-c2ccccc2)c(O)c([N+](=O)[O-])c1 | 83.2% | 52.2% | 85.5% | 98.2% | 77% | 86.8% | – | 84.1%
Nc1ccc(Oc2ccccc2)c(Cl)c1 | 86.6% | 97.6% | 93.6% | 107% | 95.6% | – | 113% | 104%

Reference: PubChem BioAssay (NCI)
